UCHL1 block = inhibitors of human UCHL1 deubiquitinase. Ubiquitin carboxyl-terminal hydrolase isozyme L1 (Homo sapiens), P09936. purified UCHL1, Ub-rhodamine cleavage fluorescence. inhibition, % at 20 µM. 47,000 compounds, 0.2% hits. AID 1645859, 2021
USP17 inh = inhibitors of human USP17 deubiquitinase | purified USP17, Ub-rhodamine cleavage fluorescence, 3 h | inhibition, % at 50 µM | 47,000 compounds, 6.5% hits | AID 1645855, 2021
USP8 block = inhibitors of human USP8 deubiquitinase. inhibition, % at 20 µM. 47,000 compounds, 4.2% hits. purified USP8, Ub-rhodamine cleavage fluorescence, 30 min. AID 1645853, 2021
USP7 block = inhibitors of human USP7 deubiquitinase | Ubiquitin carboxyl-terminal hydrolase 7 (Homo sapiens), Q93009 | purified USP7, Ub-rhodamine cleavage fluorescence | inhibition, % at 20 µM | 47,000 compounds, 0.3% hits | AID 1645854, 2021
OTUD3 block = inhibitors of human OTUD3 deubiquitinase. 47,000 compounds, 0.7% hits. inhibition, % at 25 µM. purified OTUD3, Ub-rhodamine fluorescence, 2 h. AID 1645858, 2021
USP10 inh = inhibitors of human USP10 deubiquitinase. purified USP10, Ub-rhodamine fluorescence, 60 min. inhibition, % at 20 µM. 47,000 compounds, 1.1% hits
Starred values were filed as active, the others as inactive; . = not tested or not shown. A selection: hits, their analogues and other compounds. The true share with any hit is near 9.2%. No stated cut-off is given here; in the data, active means inhibition above about 30%; inactive means the rest.

SMILES	UCHL1 block	USP17 inh	USP8 block	USP7 block	OTUD3 block	USP10 inh
COc1ccccc1-c1cc(C(=O)NCc2cnn3ccccc23)[nH]n1	-1	-6	-2	0	-8	0
COc1cc(OC)c2c(C)c(CC(=O)N[C@@H](Cc3c[nH]c4ccccc34)C(=O)O)c(=O)oc2c1	0	8	1	0	1	3
COc1cccc(CN2CCc3c(nc(N4CCCC4)[nH]c3=O)C2)c1	-2	0	-3	3	-5	-1
CSc1cccc(NC(=O)CCc2nc3cccnc3n2Cc2ccccc2)c1	-3	48*	-16	-9	-12	-2
CCc1ccc(N(C(=O)CCN2CCc3ccccc32)C(C(=O)NCc2ccccc2)c2ccc(F)cc2)cc1 (configuration not stated)	1	-18	-8	-6	-20	-4
Cc1ccc(Cn2c(=O)n(CCC(=O)NCCc3ccccc3)c(=O)c3ccccc32)cc1	3	46*	34*	10	25	15
COc1ccc(CNC(=O)c2cccc(-c3cnc(N4CCCC4)nc3)c2)cc1	-2	45*	0	0	-1	8
COCCN1[C@H]2CCN(CC(=O)N(C)C)CC[C@@H]2Oc2ccccc2S1(=O)=O	-11	-57	-32	-11	-39	-9
CCOc1ccccc1NC(=O)C1(c2ccccc2)CC1	1	11	6	2	9	4
O=C(CCSc1ccc(Cl)cc1)c1cccs1	3	84*	7	11	20	10
Cc1ccccc1Cn1c(CCNC(=O)c2ccco2)nc2ccccc21	-2	-16	-1	-79	-7	-1
Cc1nc(=O)c2cc(Cl)ccc2n1C1=CCN(C(=O)c2ccccn2)CC1	4	-23	-10	7	-12	1
Cc1cc(C)c2c(n1)nn1c(C)c(CCC(=O)NCc3ccc4c(c3)OCO4)c(C)nc21	0	-1	-2	4	7	0
Cc1ccc(C(=O)N2c3ncnn3C(c3ccccc3)CC2c2ccccc2)cc1 (configuration not stated)	4	15	21	4	8	-1
CCc1ccc(NC(=O)CSc2ccc(N3CCC(C(=O)NC4CC4)CC3)nn2)cc1	5	62*	81*	10	38*	10
CC(=O)c1ccc(NS(=O)(=O)c2c(C)nc3sccn3c2=O)cc1	-2	-6	-2	0	-8	1
O=[N+]([O-])c1ccccc1C(c1c[nH]c2ccccc12)c1c[nH]c2ccccc12	6	54*	82*	-4	-3	-3
CN1CCCN(C(=O)c2c3c(NCc4ccccc4)ncnc3n3ccccc23)CC1	-24	-103	-19	-35	-86	-6
O=C(c1cccnc1)N1CCC2(CC1)CC1(CO2)Nc2ccccc2-n2cccc21 (configuration not stated)	2	71*	93*	-3	-12	-1
Cc1nc(OCc2ccccc2C#N)c2ccccc2n1	-1	3	5	-1	1	-1
Cc1ccc2nc(NC(=O)c3ccccc3OCc3ccccc3Cl)sc2c1	1	11	17	4	7	3
Cc1cc(=O)oc2cc(OCC(=O)NCc3ccncc3)ccc12	0	5	3	1	-4	1
NC(=O)c1ccccc1OCC(=O)N1CCc2ccccc21	1	62*	2	9	-7	4
COc1ccc(Cl)c(NC(=O)C2CC(=O)Nc3cc(-c4ccccc4)nn32)c1 (configuration not stated)	4	57*	32*	9	12	13
O=C(Nc1ccccc1)c1sccc1Oc1ccc([N+](=O)[O-])c(C(F)(F)F)c1	5	-3	44*	-4	-4	8
SMILES	UCHL1 block	USP17 inh	USP8 block	USP7 block	OTUD3 block	USP10 inh
CCN1C/C(=C\c2cccc(Cl)c2)c2nc3ccccc3c(C(=O)O)c2C1	-14	-119	-149	-13	-162	-4
Cc1cc(C)c2c(c1)cc(C)c1nn(CC(N)=O)c(=O)n12	1	6	-4	-5	2	3
COC(=O)c1ccc(CNC(=O)c2cc3ccccc3oc2=O)cc1	2	62*	0	7	2	6
O=C(CCc1nc2sc3c(c2c(=O)[nH]1)CCCCC3)Nc1ccccc1	-1	25	4	-1	-29	-6
Cc1ccc(-c2cc(C(=O)Nc3ccccc3Cl)[nH]n2)c(O)c1C	-1	0	33*	8	-8	15
COc1ccc(CCNC(=O)CSc2cn(CC(=O)N3CCCCC3)c3ccccc23)cc1OC	-1	-9	-94	-2	-7	0
CC1(C(=O)NCc2ccccc2)CCC(=O)N1CCCc1ccccc1 (configuration not stated)	5	-23	-13	3	-2	2
CCOC(=O)N1CCc2c(sc3ncn(CC(=O)c4ccc(Br)cc4)c(=O)c23)C1	2	-2	-3	-2	-4	0
Cc1cc(C)cc(NC(=O)Nc2ccccc2OCc2cc(=O)n3c(ncn3C(C)C)n2)c1	-1	-10	50*	10	-17	40*
Cc1ccc(OCC(=O)Nc2cc(NC(=O)c3ccco3)ccc2C)cc1C	-2	60*	-26	-4	-2	1
COc1ccc(NS(=O)(=O)c2ccc(C(=O)Nc3cccc(C(C)=O)c3)cc2)cc1	3	46*	-1	0	-8	-1
CC(=O)NCCc1cn(CCN2CCCCC2)c2ccc(C)cc12	0	5	9	1	13	-5
COc1ccc(CNc2nn3c(-c4ccncc4)cnc3s2)cc1	5	34*	11	6	5	12
Cc1ccc(-c2noc(-c3cn(Cc4ccc(N)cc4)cn3)n2)cc1	-1	0	-2	1	-13	10
Cc1ccc(C)c(OCCCn2c(CCNC(=O)C3CCCCC3)nc3ccccc32)c1	12	9	7	-6	9	12
CCN1CCN(C(=O)CCCN(c2ccccc2)S(C)(=O)=O)CC1	1	62*	3	2	15	2
CCCOc1ccc(C2CN3C(=O)CN(Cc4ccco4)C(=O)[C@]3(C)c3[nH]c4ccccc4c32)cc1OC (some centres not stated)	12	1	-29	15	8	5
Cc1oc2ccc(NS(=O)(=O)c3ccc(F)cc3)cc2c1C(=O)OCc1ccccc1	7	6	9	13	7	20
Cc1ccc(C(=O)CCN2CCOCC2)c(C)c1	0	-2	2	1	-2	0
N#Cc1cn2c(nc1-c1ccc(Cl)cc1)nc1ccccc12	3	94*	71*	-9	61*	53*
Cc1sc(NC(=O)CN2CCCCCC2)nc1-c1ccc2c(c1)CCN2C(=O)CC(C)(C)C	2	9	19	-11	16	2
Cc1cccc(CNC(=O)Cn2ccc3ccc(N4CCOCC4)nc32)c1	-1	-48	-22	-26	-59	-3
COc1cc(NC(=O)Cc2ccccc2)ccc1NC(=O)c1cc2ccccc2o1	4	70*	8	10	11	34*

Source: PubChem BioAssay
